Common to all, as to experiment: PBM binding z-score (relative to random genomic background probes); higher = stronger binding; sequences stand for … in GC…GCGATTGACAGCGTAGAATGAAGG
The subject of assay [1] is FXR:RXRa (NR concentration 270 nM, RXRa partner concentration 90 nM). In a few lines: (§1)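 On custom Agilent 4×180K arrays, double-stranded probes with 34-nt variable regions carried direct-repeat seeds, single-nucleotide variants, half-site ablations or random human genomic background. Ligand-free nuclear receptor dimers were applied for 1 h, and binding was read with antibodies against each partner (one per run). Binding z-scores come from regression-normalized fluorescence, with the random background probes as reference.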

The subject of assay [2] is LXRa:RXRa (NR concentration 270 nM, RXRa partner concentration 90 nM). In outline: as §1
For assay [3], the system named is LXRa homodimer (NR concentration 270 nM). In outline: as §1
The test system of assay [4] is LXRb:RXRa (NR concentration 270 nM, RXRa partner concentration 90 nM). In outline: as §1
Assay [5] has as its system LXRb homodimer (NR concentration 270 nM). In a few lines: as §1
The test system of assay [6] is PPARa:RXRa (NR concentration 270 nM, RXRa partner concentration 90 nM). In a few lines: as §1
The subject of assay [7] is PPARg:RXRa (NR concentration 180 nM, RXRa partner concentration 90 nM). In a few lines:
as §1

In assay [8] the test system is PPARg:RXRa 270nM:90nM, anti-RXR (NR concentration 270 nM, RXRa partner concentration 90 nM). In outline: as §1
For assay [9], the system named is PPARg:RXRa 30nM:10nM, anti-RXR (NR concentration 30 nM, RXRa partner concentration 10 nM). In a few lines:
as §1

The subject of assay [10] is PPARg:RXRa 90nM:30nM, anti-RXR (NR concentration 90 nM, RXRa partner concentration 30 nM). In a few lines: as §1
The test system of assay [11] is PPARg:RXRa DBDmut IVT, anti-RXR (DBD mutation: RXRa K156A/R161A, NR concentration 270 nM, RXRa partner concentration 90 nM). In outline: as §1
In assay [12] the test system is PPARg:RXRa IVT, anti-PPARg (NR concentration 270 nM, RXRa partner concentration 90 nM). In outline:
as §1

Assay [13] deals with PPARg DBDmut:RXRa IVT, anti-PPARg (DBD mutation: PPARg1 K132A/R137A, NR concentration 270 nM, RXRa partner concentration 90 nM). In a few lines: as §1
Assay [14] concerns PPARg DBDmut IVT, anti-PPARg (DBD mutation: PPARg1 K132A/R137A, NR concentration 270 nM). In a few lines:
as §1

For assay [15], the system named is PPARg homodimer (NR concentration 180 nM). In outline: as §1
In assay [16] the test system is PXR:RXRa (NR concentration 270 nM, RXRa partner concentration 90 nM). In a few lines: as §1
For assay [17], the system named is PXR homodimer (NR concentration 270 nM). In a few lines: as §1
The test system of assay [18] is RARa:RXR (NR concentration 270 nM, RXRa partner concentration 90 nM). In outline: as §1
The subject of assay [19] is RARa homodimer (NR concentration 270 nM). In outline:
as §1

For assay [20], the system named is RARb:RXRa (NR concentration 270 nM, RXRa partner concentration 90 nM). In a few lines:
as §1

The results in this text go back to the supplement of paper PMC6555819.

Take CCAAGTAGGTTATGGGGCATTCAGGCAACGGTGA: the PBM binding z-score in [1] was 0.142; in assay [2], 0.353; in [3], -0.344; in assay [4] it was 0.363; in assay [5], -0.655; in [6] it was 2.93. Besides, the PBM binding z-score in [7] is 5.23; in [8], 5.69; in [9] it was 4.33; in assay [10] it was 5.84; in assay [11], 5.49; in assay [12], 4.96. Moreover, the PBM binding z-score is 0.251 in [13]; 0.296 in assay [14]; 1.18 in assay [15]; -0.156 in [16]; -0.101 in assay [17]; 0.207 in [18]. The PBM binding z-score stood at 0.919 in [19] and 1.05 in [20].

For TCTATTAGCTGAAGGGCAACCGACGAGTCCGTTT, the PBM binding z-score in assay [1] was -0.0805; in assay [2], 0.244; in [3], -0.393; in [4] it was 0.444; in assay [5] it was -0.429; in [6], 0.629. The PBM binding z-score in assay [7] came to 0.0411; in assay [8] it was 1.66; in assay [9] it was 2.6; in assay [10] it was 2.2; in [11] it was 1.6; in assay [12], 0.162. In addition, the PBM binding z-score is 0.664 in [13]; 0.466 in [14]; -0.169 in assay [15]; 0.472 in assay [16]; 0.237 in assay [17]; 0.362 in assay [18]. The results for the PBM binding z-score in assay [19] and in assay [20] were -0.62 and 1.29, respectively.

With ATATGTAGGTTAAGGGCCATTCAGGTTGGTTCGC, the PBM binding z-score in assay [1] came out at 0.756; in [2], 0.989; in assay [3] it was 0.305; in [4] it was 0.911; in [5] it was 0.0829; in assay [6], 4.43. The PBM binding z-score in assay [7] came out at 7.86; in assay [8], 7.32; in [9], 6.65; in assay [10] it was 7.62; in assay [11], 7.52; in assay [12], 6.88. The PBM binding z-score in assay [13] was found to be 2.91; in [14], 2.4; in assay [15], 1.27; in assay [16], 0.874; in assay [17], 0.768; in assay [18], 0.938. In addition, the PBM binding z-score in assay [19] stood at 0.601; in assay [20], 1.5.

As to ATCTCTAGGTAATGTTCAGTGAAAGATCGATAGA, the PBM binding z-score in assay [1] turned out to be 0.347; in assay [2] it was 0.554; in [3], 0.048; in assay [4], 0.107; in assay [5], 1.09; in [6], 0.239. Moreover, the PBM binding z-score was 0.489 in assay [7]; 0.323 in assay [8]; 0.558 in assay [9]; 0.276 in [10]; 2.57 in assay [11]; 1.63 in assay [12]. Further, the PBM binding z-score in assay [13] is 1.27; in assay [14], 1.25; in assay [15], 0.598; in [16] it was 0.381; in [17] it was 0.219; in assay [18] it was 0.543. The results for the PBM binding z-score in assay [19] and in assay [20] were 0.802 and 0.148, respectively.

In the case of TCTTGTAGATCAGCAGGATAAGAAAGCTGGCCAA, the PBM binding z-score in assay [1] is -0.292; in assay [2] it was -0.433; in [3], -0.526; in assay [4] it was -0.411; in assay [5], -0.635; in assay [6], 0.0173. Besides, the PBM binding z-score was -0.182 in assay [7]; 1.01 in [8]; 2.37 in [9]; 1.45 in assay [10]; 1.55 in assay [11]; 0.124 in assay [12]. Besides, the PBM binding z-score was 0.2 in assay [13]; -0.242 in [14]; -1.15 in assay [15]; -0.413 in assay [16]; -0.584 in [17]; -0.151 in assay [18]. In addition, the figures for the PBM binding z-score in assay [19] and in assay [20] were -0.239 and -0.505, respectively.

TAACCTAGGTCATGGGCCAGTATACCACGCGAAC: the PBM binding z-score was 5.24 in assay [1]; 4.78 in assay [2]; 1.74 in [3]; 3.44 in assay [4]; 0.868 in assay [5]; 4.78 in assay [6]. Further, the PBM binding z-score in assay [7] was found to be 5.73; in [8], 5.21; in assay [9], 2.54; in [10], 4.41; in assay [11], 4.06; in assay [12], 5.09. In addition, the PBM binding z-score in assay [13] amounted to 1.44; in [14], 0.97; in [15], 2.68; in assay [16], 2.19; in assay [17], 0.195; in assay [18] it was 3.44. Moreover, the results for the PBM binding z-score in assay [19] and in assay [20] were 1.11 and 4.08, respectively.

As to CGAACGAGGGCATGAGTTTATAGCAAATGCCGAT, the PBM binding z-score was 0.448 in [1]; 0.306 in assay [2]; -0.244 in assay [3]; 0.294 in [4]; -1.03 in [5]; 1.43 in [6]. For the same sequence, the PBM binding z-score in assay [7] amounted to 1.45; in [8], 1.38; in assay [9], 0.138; in assay [10] it was 0.962; in [11] it was 3.26; in [12], 2.5. Also, the PBM binding z-score in [13] is 0.366; in assay [14] it was -0.357; in assay [15] it was 0.413; in assay [16], 1.65; in assay [17] it was 1.18; in assay [18] it was 0.678. The PBM binding z-score in assay [19] was -0.149; in assay [20] it was 2.11.
